Screens deposited in PubChem by several laboratories.
HSF1 inhib: HSF1 inhibition; NIH3T3-HGL HSE-luciferase, MG132-induced, luminescence 8 h; stronger effect = lower value; activity change, negative = inhibition, % at 7.5 µM (by protocol); hit rate 0.77% among 300,000; AID 2098;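 active = more than half of replicate wells show activity change below -50%, luminescence cut by over half; inconclusive = some wells, but at most half, below -50%; inactive = no replicate well below -50%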;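 note: luciferase reports HSF-1 transcriptional activity via heat shock element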
TWEAK Fn14 block: inhibitors of TWEAK-Fn14 interaction signaling; TWEAK-stimulated Fn14 reporter cells, luciferase luminescence, 8 h; inhibition, % at 10 µM; hit rate 2% among 360,000; AID 1159606; in the data active = inhibition above about 50%
HSP90 inh: inhibitors of HSP90 luciferase refolding in rabbit reticulocyte lysate | luciferase refolding luminescence, 3 h | inhibition, % at 5.6 µM | hit rate 0.91% among 290,000 | AID 1789;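 active = inhibition above the screen-wide mean plus 3 SD, computed separately per campaign, cut at about 16% in these data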;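 note: inhibitors lower the luminescence because luciferase stays unfolded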
HSF1 activator: increases HSF-1 driven luciferase reporter signal; NIH3T3-HGL HSF-1 luciferase reporter, MG132, 8 h; 100% = twice DMSO control signal; hit rate 1.7% among 300,000; activation, % at 9 µM;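 active = mean replicate activation of at least 50% with a set share of replicates each reaching 50%; inconclusive = only one of those two conditions met; inactive = mean below 50% and too few replicates reaching it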
EBV LMP1 NFkB: reduces LMP1-driven NF-kappaB luciferase signal; AID 504558; inhibition, % at 12.5 µM; hit rate 0.69% among 350,000; LMP1-induced NF-kappaB luciferase reporter cells, luminescence; in the data active = inhibition above about 41%; inconclusive = no clear call, values can overlap the other calls
TROY NFkB inh: inhibitors of TROY-dependent NF-kB signaling; Q293 LMP1-TROYcd NF-kB luciferase reporter, 4 h; inhibition, % at 10 µM; hit rate 0.98% among 360,000;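 active = compounds whose plate-normalised and pattern-corrected inhibition of the luciferase reporter signal at the single screening dose is 50% or more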
Of the large screens only hits and unclear results are named; the others gave an inactive call. This is a sample that favours compounds with a hit; in the whole collection about 4.7% have one here.

Nc1cc(Cl)c2nonc2c1[N+](=O)[O-]	TWEAK Fn14 block 58, TROY NFkB inh 70 (no result: HSF1 inhib, HSF1 activator)
CCn1c(O)c(N=Nc2ccc(S(=O)(=O)N3CCOCC3)cc2)c(=O)n(CC)c1=S	TWEAK Fn14 block 57
FC(F)(F)c1ccc(-c2ccc3c(c2)CNCc2cnnn2-3)cc1	none (no result: HSF1 inhib, HSP90 inh, HSF1 activator, EBV LMP1 NFkB)
Cn1c2ccccc2c2cnn(CC(=O)N3CCC4(CC3)OCCO4)c(=O)c21	HSF1 inhib -56 (no result: TWEAK Fn14 block, EBV LMP1 NFkB, TROY NFkB inh)
O=S(=O)(c1cc(Cl)cc(Cl)c1)N1Cc2cc(N3CCOCC3)ccc2-n2nncc2C1	none (no result: HSF1 inhib, HSP90 inh, HSF1 activator, EBV LMP1 NFkB)
CCC1C2CC3C4N(C)c5ccccc5C45CC(C2C5O)N3C1O (stereo not drawn)	none (no result: HSF1 inhib, HSP90 inh, HSF1 activator, EBV LMP1 NFkB)
CC(=O)c1c(O)n(-c2cccc(Cl)c2)c(=O)[nH]c1=O (tested in a mixture with another compound)	none
C[N+]1(C)[C@@H]2CC[C@H]1CC(OC(=O)C(c1ccccc1)c1ccccc1)C2 (stereo partly drawn)	none
N#CC(C#N)=NNc1ccc(-n2ccc(C(F)(F)F)n2)cc1	TWEAK Fn14 block 91, EBV LMP1 NFkB 60, TROY NFkB inh 67
OC1C2CN3CN(C2)CC1(c1ccccc1)C3 (stereo not drawn)	none
COC(=O)C(Cc1ccc(N(CCCl)CCCl)cc1)N=Cc1ccccc1O (stereo not drawn)	EBV LMP1 NFkB 73
O=c1[nH]c2ccccc2n1C1CCN(Cc2ccc(-c3nc4ccc(F)cc4nc3-c3ccccc3)cc2)CC1	none (no result: HSF1 inhib, HSP90 inh, HSF1 activator, EBV LMP1 NFkB)
O=C1NC(=O)C(Cc2ccccc2)(Cc2ccccc2)C(=O)N1Cc1ccccc1	none (no result: HSF1 inhib, HSP90 inh, HSF1 activator)
Cc1ccc(-n2c(O)c(/C=C/C=Nc3ccccc3)c(=O)[nH]c2=O)cc1	none
NC(Cc1ccccc1Cl)c1nn[nH]n1 (stereo not drawn)	none (no result: HSF1 inhib, HSP90 inh, HSF1 activator)
O=C(OC1CCN(CCCl)CC1)C(c1ccccc1)c1ccccc1	EBV LMP1 NFkB 51 (no result: HSF1 inhib, HSP90 inh, HSF1 activator)
CCOP(=O)(C(NC(=O)c1ccccc1Cl)=C(Cl)Cl)c1ccccc1 (stereo not drawn)	HSF1 activator 90
CCn1c(O)c(C=Nc2ccc(N3CCOCC3)c(Br)c2)c(=O)n(CC)c1=S	HSF1 inhib -67, EBV LMP1 NFkB inconclusive
CC(=O)c1c(C)n(C2CCCCC2)c2ccc(O)cc12	TWEAK Fn14 block 86, EBV LMP1 NFkB 70, TROY NFkB inh 53
CC12CN3CN(C1)CC(c1ccccc1)(C3)C2=O	TWEAK Fn14 block 88 (no result: TROY NFkB inh)
CCOP(=O)(OCC)C(NC(=O)c1ccccc1Cl)=C(Cl)Cl	none
N#Cc1ncc(N=Cc2ccc(N(CCCl)CCCl)cc2)s1	TWEAK Fn14 block 53, EBV LMP1 NFkB 59 (no result: HSF1 inhib, HSP90 inh, HSF1 activator)
O=C1CC2OCC=C3CN4CCC56c7ccccc7N1C5C2C3CC46O (stereo not drawn)	none (no result: HSF1 inhib, HSP90 inh, HSF1 activator, EBV LMP1 NFkB)
CCCCCN1C(=O)c2ccccc2[C@@]2(C(=O)OCC)Cc3cc(OC)ccc3[C@@H]12	none (no result: HSF1 inhib, HSP90 inh, HSF1 activator, EBV LMP1 NFkB)
CCOC(=O)C(NC(=O)C(Cc1ccc(N(CCCl)CCCl)cc1)NC(C)=O)C(C)C (stereo not drawn)	none
CCOC(=O)c1c(-n2c(C)cc(/C=C3/C(=O)NC(=O)N(CC)C3=O)c2C)sc2c1CCCC2	none
O=P1(NCCCl)OCCCN1CCCl (stereo not drawn)	none (no result: HSF1 inhib, HSP90 inh, HSF1 activator)
Cc1cccc(Cn2cc(C=O)c3ccccc32)c1	EBV LMP1 NFkB 51
Cc1ccccc1-c1ccc2c(c1)CNCc1cnnn1-2	none (no result: HSF1 inhib, HSP90 inh, HSF1 activator, EBV LMP1 NFkB)
O=S(=O)(c1ccc(Cl)cc1)N1Cc2cc(Br)ccc2-n2nncc2C1	none (no result: HSF1 inhib, HSP90 inh, HSF1 activator, EBV LMP1 NFkB)
N#Cc1ccc(Cn2cc(C=O)c3ccccc32)cc1	none
c1ccc(P(c2ccccn2)c2ccccn2)cc1	TROY NFkB inh 59
CCOC(=O)CNC(=O)N1Cc2cc(-c3cccc(F)c3)ccc2-n2nncc2C1	none (no result: HSF1 inhib, HSP90 inh, HSF1 activator, EBV LMP1 NFkB)
COc1ccc(-n2c(-c3ccc(C)cc3)nc3ccccc3c2=O)cc1	none
COC(/C(C)=C/C=C/C(C)=C/c1coc(C)n1)C(C)C1CC(O)C2(C)OC2C=CC(C)C2CC(CC(=O)O2)CC2OC2C(=O)O1 (stereo not drawn)	none (no result: HSF1 inhib, HSP90 inh, HSF1 activator)
COC(=O)C1=C(c2ccc3ccccc3c2)C[C@@H]2CC[C@H]1N2C(=O)N1CCC(C)CC1	none (no result: HSF1 inhib, HSP90 inh, HSF1 activator)
Cc1ccc(N/N=C/c2c(O)n(-c3ccccc3)c(=O)[nH]c2=O)cc1	HSP90 inh 24
Cc1cc(C)n(-c2ccc(NN=C(C#N)C#N)cc2)n1	TWEAK Fn14 block 84, EBV LMP1 NFkB 57, TROY NFkB inh 65
Oc1cc(Cl)ccc1Oc1ccc(Cl)cc1Cl	TROY NFkB inh 51 (no result: HSP90 inh)
CC(C)n1c(O)c(C2c3cc(Cl)ccc3Oc3[nH]c(=O)n(C(C)C)c(=O)c32)c(=O)[nH]c1=O (stereo not drawn)	TWEAK Fn14 block 100
COC1C(C)OC(OC2CC(C)(O)Cc3cc4c(c(O)c32)C(=O)c2c(O)cc3c(c2C4=O)OC2OC3(C)C(O)C(N(C)C)C2O)C(OC)C1(C)OC (stereo not drawn)	HSF1 inhib 71, HSF1 activator 71, EBV LMP1 NFkB 85 (no result: HSP90 inh)
C/C=C1\NC(=O)[C@H](C)NC(=O)[C@@H](NC(=O)[C@H](Cc2ccc(O)cc2)NC(=O)[C@@H](NC(=O)/C(C)=C/C)C(C)C)[C@@H](C)OC(=O)[C@H](CCCc2ccc(O)cc2)NC(=O)[C@@H](CCC(=O)O)NC1=O	none (no result: HSF1 inhib, HSP90 inh, HSF1 activator, EBV LMP1 NFkB)
CCc1ccc(N2C(=O)NC(=O)/C(=C/c3cccn3CCOc3ccc(C(C)CC)cc3)C2=O)cc1 (stereo not drawn)	TWEAK Fn14 block 65, HSP90 inh 29
Nc1nnc(P(c2ccccc2)c2ccccc2)s1	none
CC1=CC2OC3CC4OC(=O)C=CC=CC(=O)OCCC(C)C(O)C(=O)OCC2(CC1O)C4(C)C31CO1 (stereo not drawn)	HSF1 inhib 92, TWEAK Fn14 block 96, HSF1 activator 92, EBV LMP1 NFkB 85, TROY NFkB inh 84 (no result: HSP90 inh)
CC1=CC2OC3CC4OC(=O)C=CC=CC(C(C)O)OCC(O)C(C)CC(=O)OCC2(CC1O)C4(C)C31CO1 (stereo not drawn)	TWEAK Fn14 block 99, EBV LMP1 NFkB 84, TROY NFkB inh 84 (no result: HSF1 inhib, HSP90 inh, HSF1 activator)
CCN1C(=O)NC(=O)/C(=C/c2cc(C)n(-c3sc(C)c(C)c3C#N)c2C)C1=O	HSF1 inhib -56
O=C1NC(=O)C(CCc2ccncc2)(CCc2ccncc2)C(=O)N1Cc1ccccc1	HSF1 inhib -71
O=c1[nH]c(=S)[nH]c(O)c1N=Nc1ccc(SC(F)F)cc1	TWEAK Fn14 block 58, HSF1 activator inconclusive
O=C(NCC1=C(c2cccc3ccccc23)C[C@@H]2CC[C@H]1N2Cc1ccco1)c1cccs1	none (no result: HSF1 inhib, HSP90 inh, HSF1 activator)
COc1cccc(CNC2CN3CCC2CC3)c1OC (stereo not drawn)	TWEAK Fn14 block 68
COc1ccc(-c2nc3ccccc3c(=O)n2-c2cccnc2)cc1	HSF1 inhib -69
O=C(Cn1ncc2c3ccccc3n(Cc3cccc(Cl)c3)c2c1=O)N1CCC2(CC1)OCCO2	none
O=Cc1cn(Cc2cccc([N+](=O)[O-])c2)c2ccccc12	EBV LMP1 NFkB 89, TROY NFkB inh 68
